# From PubChem BioAssay
# Calls of active or inactive are those of the source. The rule behind the calls is not given here.
# Biological target: Pantothenate synthetase (Mycobacterium tuberculosis (strain ATCC 25618 / H37Rv)) (UniProt P9WIL5)
# Assay: Recombinant Mtb pantothenate synthetase (PanC) inhibitors, coupled enzyme, confirmatory (AID 375);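 note: 0% = full reaction with vehicle and 100% = no enzyme background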
# Conditions: coupled enzyme assay; at 10 µM, active compounds read high
# Chain of Pantothenate synthetase (Mycobacterium tuberculosis (strain ATCC 25618 / H37Rv)) (P9WIL5 whole entry, looked up): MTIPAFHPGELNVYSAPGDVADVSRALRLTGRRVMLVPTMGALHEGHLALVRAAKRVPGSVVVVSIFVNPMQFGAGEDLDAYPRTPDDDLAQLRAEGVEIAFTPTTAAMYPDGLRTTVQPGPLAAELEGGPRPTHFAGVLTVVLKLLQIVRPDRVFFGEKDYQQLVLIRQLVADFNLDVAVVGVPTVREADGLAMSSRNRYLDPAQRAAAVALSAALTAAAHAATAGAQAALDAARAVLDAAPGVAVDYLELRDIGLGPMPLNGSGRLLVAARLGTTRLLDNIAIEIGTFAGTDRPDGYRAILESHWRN
row,SMILES,inhibition
1,O=C(CC1Oc2ccc(Cl)cc2NC1=O)NC1CCCCCC1 (configuration not stated),6% (inactive)
2,CCC(C)NC(=O)CSC1=Nc2ccccc2C2=NC(CC(=O)NCc3ccccc3)C(=O)N12 (configuration not stated),0% (inactive)
3,COc1ccc(C(C)N2CC34C=CC(O3)C(C(=O)OCC(C)C)C4C2=O)cc1 (configuration not stated),9% (inactive)
4,CCOc1ccc(OCC)c(NC(=O)C2CCN(c3ncccn3)CC2)c1,0% (inactive)
5,Cc1ccc(NC(=O)CSc2nnc(NC(=O)CN3CCOCC3)s2)cc1,5% (inactive)
6,CCN(CC)c1ccc(NC(=O)c2[nH]c(C)c(C(C)=O)c2C)c(C)c1,0% (inactive)
7,CC(C)(C)c1cc(NC(=O)c2cc(F)c(F)c(F)c2F)no1,0% (inactive)
8,Cc1oc(-c2ccccc2F)nc1CS(=O)(=O)CC(=O)N1CCCCCC1,1% (inactive)
9,Cc1cc(Cl)c(S(=O)(=O)N2CCN(c3ccc(F)cc3)CC2)cc1OCC(N)=O,0% (inactive)
10,CCOC(=O)c1c(NC(=O)c2ccoc2C)sc2c1CCC2,7% (inactive)
11,CCOC(=O)c1cc(C(C)(C)C)oc1CN,0% (inactive)
12,O=C(CCN1CCN(C(=O)c2ccco2)CC1)Nc1ccc(F)cc1,2% (inactive)
13,COc1ccc(C2C3=C(CCCC3=O)Nc3nc(SCc4ccccc4)nn32)cc1OC (configuration not stated),0% (inactive)
14,Cc1cc(C(=O)Nc2nc3c(s2)CCCC3)cs1,0% (inactive)
15,Cn1c(=O)c2ccccc2n(Cc2ccccc2F)c1=O,0% (inactive)
16,CC(C)(C)NCc1cc2ccccc2[nH]c1=O,0% (inactive)
17,O=C(O)CCc1ccc(-c2ccc(Br)cc2)n1CC(=O)O,0% (inactive)
18,Cc1n[nH]c(C)c1S(=O)(=O)Nc1ccc2c(c1)OCCO2,0% (inactive)
19,O=C1c2ccccc2-c2ccc(C(=O)N3CCOCC3)cc21,0% (inactive)
20,Cc1nc(NCCNC(=O)c2ccco2)c2c(C)c(C)sc2n1,2% (inactive)
21,COC(=O)CCSCc1cn2cc(Cl)ccc2n1,0% (inactive)
22,Cc1ccc(-c2cc(C(F)F)n3ncc(C(=O)N4CCN(c5ccccn5)CC4)c3n2)cc1,6% (inactive)
23,CCCNS(=O)(=O)c1ccc(OCC(=O)NCc2ccc3c(c2)OCO3)cc1,2% (inactive)
24,COC(=O)Nc1ccc(S(=O)(=O)N(C)CC(F)(F)C(F)F)cc1,6% (inactive)

row,SMILES,inhibition
1,CCC(=O)Nc1ccc(NC(=O)CSc2nnnn2C(C)C)cc1,0% (inactive)
2,Cc1onc(-c2c(Cl)cccc2Cl)c1C(=O)NCCCN1CCOCC1,1% (inactive)
3,Cc1ccccc1OCCn1c(=O)oc2ccccc21,2% (inactive)
4,Cc1ccc(CN2C(=O)CCC2C(=O)NCCCN2CCC(C)CC2)cc1 (configuration not stated),8% (inactive)
5,Cc1cnnc2c1-c1nonc1CC2,4% (inactive)
6,Cc1cc2ccccn2c1C(=O)c1ccncc1,5% (inactive)
7,COc1ccc(CCNS(=O)(=O)c2ccc(C(=O)NCc3ccco3)cc2)cc1OC,0% (inactive)
8,Cc1nc(N2CCOCC2)[nH]c(=O)c1CCC(C)C,8% (inactive)
9,CCOc1ccc2nc(NC(=O)CSc3nnnn3C3CCCCC3)sc2c1,1% (inactive)
10,CCOc1ccc(N2CC(C(=O)Nc3ccccc3OC)CC2=O)cc1 (configuration not stated),0% (inactive)
11,COCCn1c(CN(Cc2ccccc2)Cc2ccccc2)nc2c1c(=O)n(C)c(=O)n2C,0% (inactive)
12,CC(C)(C)NC(=O)CN(Cc1cccs1)C(=O)c1csnn1,0% (inactive)
13,O=C(CSc1nnc(-c2ccccc2)o1)NC1CCCCC1,0% (inactive)
14,COc1ccc2c(c1OC)C(=O)N(c1ccc3c(c1)CCC3)C2=O,2% (inactive)
15,CCOc1ccc(NC(=O)CSc2nnc(COc3c(C)cccc3C)o2)cc1,1% (inactive)
16,CCCn1c(SCC(=O)Nc2ccccc2C(=O)OCC)nc2c1c(=O)n(C)c(=O)n2C,0% (inactive)
17,CCOC(=O)C1=C(C)NC(SC(C)=O)=NC1c1ccc(OC(C)=O)c(OC)c1 (configuration not stated),4% (inactive)
18,Cc1ccc2[nH]c(=O)c(CN(Cc3ccc4c(c3)OCO4)Cc3nnnn3Cc3ccco3)cc2c1,0% (inactive)
19,O=C(c1ccc(Br)o1)N(Cc1ccccc1)c1ccccn1,3% (inactive)
20,Nc1nnc(-c2cc3ccccc3oc2=O)s1,8% (inactive)
21,COc1ccc(S(=O)(=O)NCCOc2ccccc2)cc1OC,0% (inactive)
22,O=C(NCc1ccccc1)C1CCCN(S(=O)(=O)c2cccnc2)C1 (configuration not stated),0% (inactive)
23,COc1ccc(-c2nnc(SCC(=O)NC(=O)NCc3ccco3)o2)cc1,0% (inactive)
24,COC(=O)c1cc(O)c(OCc2ccccc2)c(O)c1,0% (inactive)

row,SMILES,inhibition
1,CCCCOc1ccccc1C1C(C(N)=O)=C(C)Nc2nnnn21 (configuration not stated),0% (inactive)
2,CCCCCn1c2nc3ccccc3nc2c2c(=O)n(CC(C)C)cnc21,7% (inactive)
3,CC1CCCC(NC(=O)CN2CCN(Cc3ccc(Cl)cc3)C2=O)C1C (configuration not stated),7% (inactive)
4,COc1ccc(C(=O)N(Cc2ccco2)C(C(=O)NC2CCCC2)c2ccc(O)cc2)cc1OC (configuration not stated),0% (inactive)
5,CCOC(=O)C1=C(C)Nc2ncnn2C1c1ccccc1F (configuration not stated),6% (inactive)
6,Cc1cc(C)cc(OCC(=O)NC2=NCCS2)c1,0% (inactive)
7,COC(=O)c1c(O)ccc(Oc2ccccc2)c1C(=O)OC,0% (inactive)
8,CCCCN1CN(S(=O)(=O)c2cccs2)c2nc3ccccc3nc21,0% (inactive)
9,N#Cc1c2n(c(=S)n(-c3ccccn3)c1=O)CCCCC2,2% (inactive)
10,Nn1c(SCC(=O)NC2CCCCC2)nnc1-c1ccc(Cl)cc1,2% (inactive)
11,CC(=O)NCCCCCCNC(C)=O,0% (inactive)
12,CN(C)S(=O)(=O)N1CCN(C(=O)N(c2ccccc2)c2ccccc2)CC1,0% (inactive)
13,COc1ccc(S(=O)(=O)N2CCOCC2)cc1C(=O)Nc1cc(C)on1,0% (inactive)
14,N#C/C(C(=O)NCc1ccco1)=C1/SC(Cc2ccc(F)cc2)C(=O)N1c1ccccc1 (configuration not stated),0% (inactive)
15,O=C(CSc1nnc(-c2ccccc2Cl)n1Cc1ccco1)Nc1ccc2c(c1)OCCO2,2% (inactive)
16,CSc1ccc2c(c1)N(CCC1CCCCN1C)c1ccccc1S2 (configuration not stated),11% (inactive)
17,Cc1ccc(NC(=O)CSc2nnc(-c3ccc(S(=O)(=O)N4CCOCC4)cc3)n2C)cc1,1% (inactive)
18,Cc1c(C)n(C(=O)CN2CCN(c3ccccn3)CC2)c2ccccc12,0% (inactive)
19,Cn1c(=N)c(S(=O)(=O)c2ccc(Cl)cc2)cc2c(=O)n3ccccc3nc21,0% (inactive)
20,CC(C)NC(=O)c1ccc2c(c1)nnn2C,0% (inactive)
21,COc1ccc(-c2noc(CN3C(=O)c4ccccc4C3=O)n2)cc1,0% (inactive)
22,CCN(CCCc1ccccc1)CCCc1ccccc1,0% (inactive)
23,COc1ccc(CN2C(=O)C(O)(CC(=O)c3c(C)n[nH]c3C)c3ccccc32)cc1OC (configuration not stated),0% (inactive)
24,O=C(NCCCCNC(=O)c1cccnc1)c1cccnc1,0% (inactive)
